Experimental data as given in PubChem BioAssay (NCI).
This is part of a sample that, as a whole, favours compounds with a hit. Of some 83,000 tested, about 20% had one in any assay.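 Values shown are percent growth following 48 h exposure of cells in 96-well plates to a single concentration of compound; below 10 was considered active.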 Unmarked numbers belong to inactive results. Active and inactive are the calls of the source.

How the values were obtained:
Experiment in all cases: NCI-60 one-dose screen, 48 h (100 = growth as untreated, 0 = no growth, -100 = all killed)
DU-145 prostate = conditions: 10 µM unless noted
MALME-3M melanoma = conditions: 10 µM unless noted
RXF 393 renal = conditions: 10 µM unless noted
SF-295 CNS = conditions: 10 µM unless noted
UACC-257 melanoma = conditions: 10 µM unless noted
SNB-19 CNS = conditions: 10 µM unless noted
LOX IMVI melanoma = conditions: 10 µM unless noted
SK-MEL-2 melanoma = conditions: 10 µM unless noted
ACHN renal = conditions: 10 µM unless noted
HL-60(TB) leukemia = conditions: 10 µM unless noted
CCRF-CEM leukemia = conditions: 10 µM unless noted
MOLT-4 leukemia = conditions: 10 µM
OVCAR-8 ovarian = conditions: 10 µM unless noted
IGROV1 ovarian = conditions: 10 µM
OVCAR-3 ovarian = conditions: 10 µM unless noted
NCI/ADR-RES ovarian = conditions: 10 µM unless noted
T-47D breast = conditions: 10 µM unless noted
HCC-2998 colon = conditions: 10 µM unless noted
K-562 leukemia = conditions: 10 µM unless noted
SK-MEL-5 melanoma = conditions: 10 µM unless noted

SMILES	growth (DU-145 prostate)	growth (MALME-3M melanoma)	growth (RXF 393 renal)	growth (SF-295 CNS)	growth (UACC-257 melanoma)	growth (SNB-19 CNS) [%]	growth (LOX IMVI melanoma)	growth (SK-MEL-2 melanoma)	growth (ACHN renal)	growth (HL-60(TB) leukemia)	growth (CCRF-CEM leukemia)	growth (MOLT-4 leukemia)	growth (OVCAR-8 ovarian) [%]	growth (IGROV1 ovarian)	growth (OVCAR-3 ovarian)	growth (NCI/ADR-RES ovarian)	growth (T-47D breast)	growth (HCC-2998 colon)	growth (K-562 leukemia)	growth (SK-MEL-5 melanoma)
CC(=O)O[C@H]1CC[C@H]2[C@@H]3CC[C@H]4CC=C(C)C[C@]4(C)[C@H]3CC[C@]12C	106%	106%	111%	103%	111%	101	102%	110%	96.5%	89.9%	108%	94%	102	107%	102%	109%	92.1%	111%		
CC1(C)N=C(N)N=C(N)N1c1ccc(CCCCc2ccc(Cl)cc2S(=O)(=O)F)c(Cl)c1	22.5%	39.3%	29.6%	22.9%	10.1%	36.6	13.3%	38.3%	18.7%	15.5%	13.1%	28.7%	15.2	30.7%	25.2%	53.3%	28.6%	32%	14.5%	19.5%
N#CC1=C(N)Oc2cc3c(cc2C1c1cccs1)OCO3 (configuration not stated)	15.5%	40%	-5.68% (active)	4.03% (active)	60.8%	43.2	37.2%	21.2%	57.4%	-28.6% (active)	21.4%	29.9%	35.1	35.3%	-15% (active)	3.49% (active)	42.8%	39.5%		16.2%
CNC(C)Cc1ccccc1 (configuration not stated) (tested in a mixture with another compound)	108%	103%	105%	97.7%	109%	105	98.7%		95.7%		105%	90.6%	113	101%	104%	104%	90.5%	101%	88.9%	99.6%
CCC(C)[C@H]1O[C@]2(C=C[C@@H]1C)C[C@@H]1C[C@@H](C/C=C(\C)[C@@H](OC3C[C@H](OC)C(O[C@H]4C[C@H](OC)[C@@H](O)[C@H](C)O4)[C@H](C)O3)[C@@H](C)/C=C/C=C3\CO[C@@H]4[C@H](O)C(C)=C[C@@H](C(=O)O1)[C@]34O)O2 (some centres not stated)	11.4%			-41.9% (active)	-17.1% (active)	23.2	-93.1% (active)	-57.2% (active)	-95.1% (active)	-26.2% (active)		-26.6% (active)	12.5	13%	-72.3% (active)	7.16% (active)	0.0336% (active)	-49% (active)		-79.2% (active)
O=C1NC(=O)C(CN2C(=O)C3(c4ccccc42)[C@H](Cl)C(=O)N3c2ccccc2)C(=O)N1 (some centres not stated)	102%	95.4%	65.5%	91.5%		88.6	50.2%	76.6%	88.7%	85.4%	54.4%	62.5%	92.3	49.4%	54.7%	86.7%	38.1%	83.9%	65.5%	78.6%
CCN(CC)c1ccc(C=C2C(=O)NC(=S)NC2=O)cc1	98.8%	123%	-22.3% (active)	99.3%	91.3%	88.9	80%	98.1%	95.7%	42.7%	38.9%	81%	93	100%	80.6%	100%	78%	96.8%	78%	93.4%
O=C(CCCN1CCC2(CC1)C(=O)NCN2c1ccc(F)cc1)c1ccc(F)cc1	122%	94.7%	102%	180%	104%	95.6	106%	84.9%	108%	100%	96.9%	103%	97.8	71.9%	124%	97.9%	102%	100%	113%	104%
CC(=O)C1CCC2C3CC=C4CC(OC(=O)Cc5ccc(N(CCCl)CCCl)cc5)CCC4(C)C3CCC12C (configuration not stated)	86%	109%	108%	108%	116%	93.4		106%	100%	101%	64.5%	73%	103	97.3%	99.6%	96.2%	105%	93.7%		94.5%
Cc1cc(NC(=O)CCc2ccc(N3C(N)=NC(N)=NC3(C)C)cc2)ccc1S(=O)(=O)F	45.8%	32.3%		5.44% (active)			18.1%	-21.1% (active)	70.9%	13.3%	-13% (active)	21.6%	40.9		71.5%	19.2%	75.1%		22.8%	13.9%
CC12CCC(=O)C=C1CCC1C2CCC2(C)C(C(=O)COC(=O)Cc3ccc(N(CCCl)CCCl)cc3)CCC12 (configuration not stated)	109%	168%		74.5%		96.2	86.4%	20.6%	40.3%	26.7%	26.7%	49.5%	79.1		107%	91.8%	89.2%	-28.3% (active)	77.5%	85%
CC(C)[C@]12O[C@H]1[C@@H]1O[C@]13[C@]1(O[C@H]1C[C@H]1C4=C(CC[C@@]13C)C(=O)OC4)[C@@H]2OC(=O)OC(C)(C)C	8.08% (active)	-35.6% (active)	-52.2% (active)	-28.7% (active)	-7.48% (active)	16.5		-55.3% (active)	9.88% (active)	-15.7% (active)	13.4%	-3.98% (active)	16.8	-5.58% (active)	5.42% (active)	-2.52% (active)	23.8%	-38% (active)		-2.1% (active)
CCCCCCCCCCCCOc1ccc(C(=O)Oc2ccc(CSP3(=O)OCC4OC(n5cnc6c(N)ncnc65)C(F)C4OP(=O)(O)OCC4OC(n5ccc(=O)[nH]c5=O)C(F)C4O3)cc2)cc1 (configuration not stated)	103%	114%	60.8%	110%	31.4%	101	85.9%	86.6%		-18.4% (active)	68.3%	68.3%	109	97%	98.2%	102%	88.5%	105%	52.1%	109%
O=C1NC(=S)NC(=O)C1=Cc1ccccc1	122%	132%	115%	97.9%	115%	107	85.1%	196%	100%			115%	110	119%	121%	97.7%	93.4%	106%		98.7%
COc1ccc(OC)c(/C=C(/C)[N+](=O)[O-])c1	6.46% (active)		-18.5% (active)	110%	0.553% (active)	97.6	-88.6% (active)	56.4%	-27.7% (active)	62.3%	-2.22% (active)	0.523% (active)	13.1	-24.8% (active)	-11.3% (active)	81.1%	19.9%	106%	4.29% (active)	64.6%
CCN(CC)CCOc1c(C(C)C)cccc1C(C)C		107%	112%	93.8%	94.8%	106	99.5%	96.9%	97.4%	107%	102%	102%	100	101%	107%	101%	85.1%	102%	111%	101%
